Hits are enriched below; roughly 3.7% of the tested compounds scored in any of these assays.
HepG2 tox – HepG2 cytotoxicity, counter-screen for TGF-b inhibitors; HepG2 CAGA-GFP viability, ATP luminescence, 18 h; Potency, µM (doses to about 46.1 µM), inactives show at the highest dose activity change, negative = cytotoxicity, hits mostly cytotoxic; 410,000 compounds, 0.76% hits; AID 588856
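CellTiter-Glo luminescence gave cytotoxicity after 18 hours at 37 degrees C. The cells were HepG2 CAGA-GFP in 1% FBS DMEM, stimulated with 500 pg/mL TGF-beta after compound addition. %Activity was normalised to no-cell wells (complete cell-killing) and DMSO (no toxicity), and curves were fitted and classified.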
GLP-1R inv ag – GLP-1 receptor (human) inverse agonism; AID 624417; Potency, µM (highest dose often 38.3 µM), for the others: top-dose activity change, negative = inhibition, hits mostly inhibitors; HEK293 GLP-1R CRE-luciferase, luminescence, 24 h; GLP-1R form is constitutively active; P43220; 410,000 compounds, 1.6% hits; also: % is scaled to controls: 0 for no effect and ±100 for the full control effect; nearly all actives have a fitted effect of over 55% in size
Target sequence (P43220 whole entry, looked up): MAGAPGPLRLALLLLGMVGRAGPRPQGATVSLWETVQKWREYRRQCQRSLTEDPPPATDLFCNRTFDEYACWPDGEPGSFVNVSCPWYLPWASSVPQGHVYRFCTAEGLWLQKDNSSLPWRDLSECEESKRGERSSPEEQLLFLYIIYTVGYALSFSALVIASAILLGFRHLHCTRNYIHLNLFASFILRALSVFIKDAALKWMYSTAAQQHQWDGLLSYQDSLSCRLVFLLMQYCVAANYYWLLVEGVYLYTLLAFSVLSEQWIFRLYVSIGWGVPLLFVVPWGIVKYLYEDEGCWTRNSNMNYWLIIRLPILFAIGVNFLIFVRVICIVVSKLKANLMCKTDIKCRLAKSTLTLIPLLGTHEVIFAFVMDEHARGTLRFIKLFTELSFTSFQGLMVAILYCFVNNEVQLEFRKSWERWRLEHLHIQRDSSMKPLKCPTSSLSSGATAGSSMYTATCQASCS
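qHTS in 1536-well format: reporter HEK293 cells expressing constitutive GLP-1R activity in DMEM + 10% Nu serum, 24 hr with compounds at 37 deg C, luminescence read after 12 min with detection reagent.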
ATXN viability – viability counter-screen for ATXN expression inhibitors; S2 cells (HEK-293 line with an ATXN2-luciferase reporter) viability, CellTiter-Fluor protease fluorescence, 24 h; Potency, µM (doses to about 56.7 µM), usual class: cytotoxic; 400,000 compounds, 0.49% hits; also: nearly all actives have a fitted effect of over 40% in size
TGFb SMAD3 inh – TGF-b pathway inhibition; HepG2 CAGA-GFP TGF-b/SMAD3 reporter, GFP fluorescence, 18 h; TGF-beta stimulated, 500 pg/mL final; Potency, µM (highest dose often 46.1 µM), for the others: at the highest dose activity, negative = inhibition, usual class: inhibitors; 410,000 compounds, 1.2% hits; also: % is scaled to controls: 0 for no effect and ±100 for the full control effect; nearly all actives have a fitted effect of over 65% in size
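HEPG2 CAGA-GFP reporter cells (1000/well, DMEM with 1% FBS) received compounds, then recombinant TGF-beta at 500 pg/mL final for 18 hours at 37 degrees C. Per-cell GFP summed per well was normalised to unstimulated and stimulated DMSO controls before curve fitting.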
GLP1R ag – GLP-1 receptor (human) agonism. HEK293 GLP-1R CRE-luciferase, luminescence, 4-6 h; cells express a hypersensitive GLP-1R form. P43220. AID 624172. 380,000 compounds, 0.007% hits. Potency, µM (series often up to 45.6 µM), without a hit: at the top dose activation, usual class: activators; also: % of control where 0% means no effect
ATXN2 expr inh – inhibitors of ATXN2 expression; HEK-293 ATXN2-luciferase reporter, luminescence, 24 h; 360,000 compounds, 0.72% hits; Potency, µM (doses to about 57 µM), without a hit: top-dose activity change, negative = inhibition, actives largely listed as inhibitors; also: % is scaled to controls: 0 for no effect and ±100 for the full control effect; nearly all actives have a fitted effect of over 55% in size
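qHTS (up to 57 uM final) was run with 24 h compound exposure of reporter cells at 37 °C. Each well was multiplexed: SteadyGlo luminescence measured ATXN2-luciferase expression after a fluorogenic Gly-Phe-AFC viability readout (25 uM final).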
* = called active by the depositor; i = inactive; ? = inconclusive; . = no result shown; [ ] = remark or other dose. Calls follow the shape of the dose curve; as a rule, active = well fitted curve in the direction sought with a large enough effect; inconclusive = small, poorly fitted or top-dose-only effect, or another doubt; inactive = no such curve, though single readings can be large; an effect the other way counts as inactive or inconclusive. Potency is read from the fitted curve at half-maximal effect.

SMILES | HepG2 tox | GLP-1R inv ag | ATXN viability | TGFb SMAD3 inh | GLP1R ag | ATXN2 expr inh
Cc1ccc(F)cc1CNC(=O)c1sc2ncnc(NCC3CCCO3)c2c1C (stereo not given) | . | . | i | . | . | .
O=c1c2ccccc2nc(N2CCN(c3cccc(Cl)c3)CC2)n1-c1ccccc1 | -47.3% | ? | . | 7.08µM* | . | .
CCn1ccnc1CN(C)Cc1cn[nH]c1-c1ccc(OC)c(F)c1 | 4.8% | 10µM* | i | 0.3% | -2.7% | 13.3%
O=C(C(=O)N1CCN(c2ccc(F)cc2)CC1)c1c[nH]c2ccccc12 | 2.8% | 1.0%[0.307 µM] | i | 13.1% | -1.6% | 3.7%
O=c1c2ccccc2nc(-c2ccccc2)n1O | 3.9% | -7.5% | . | -7.2% | -4.6% | .
COC[C@H](NC(=O)c1cnc(C)s1)C(=O)N[C@@H](COC)C(=O)N[C@@H](Cc1ccccc1)C(=O)[C@@]1(C)CO1 | . | . | . | . | . | 0.217µM*
OC(CNCCc1ccccc1)c1ccccc1 (stereo not given) | -0.5% | 6.0% | ? | -0.7% | 27.1% | -22.1%
Cc1ccc2[nH]c(=O)c(CN(CCO)Cc3nnnn3Cc3ccccc3)cc2c1 | 3.9% | . | . | -0.2% | . | .
CC(=O)Nc1sc2c(c1CN1CCCC1)CCCC2 | -3.3% | -29.1% | i | -8.6% | 6.9% | -5.1%
COC(=O)C1=C(C)N(Cc2ccccc2)C(=NCc2ccccc2)N[C@H]1c1cccc(C(F)(F)F)c1 | 14.1µM* | ? | . | ? | -11.6% | ?
CCCCCCCCN1C(=O)[C@H](CC(=O)NCc2cccc(C(F)(F)F)c2)C[C@@]2(C(=O)OC)CCCCC=C12 | . | 10µM* | ? | . | 2.8% | ?
Cc1cc(C(=O)Nc2ccccc2-c2nc(CNC(=O)C3(C)CCCCC3)c(C)o2)c(C)o1 | . | . | i | . | . | .
COc1ccc(C)cc1S(=O)(=O)Nc1cc(Cl)ccc1Cl | -5.7% | 8.91µM* | i | -6.0% | -33.7% | -21.3%
O=C(CCSCc1cccc(Cl)c1)NCCC1=CCCCC1 | 9.2% | 10µM* | i | -68.6% | 3.0% | 1.9%
Cc1nnc(N2CCCC(C(=O)NCc3ccccc3)C2)c2nn(-c3ccccc3)c(C)c12 (stereo not given) | 2.2% | 14.2% | ? | -1.6% | . | 6.5%
Nc1nc(=O)n([C@H]2CSC(CO)O2)cc1F (stereo not given in full) | . | . | . | . | . | -5.0%
CN(Cc1ccccc1N1CCCC1)C(=O)c1cc2ccccc2o1 | 0.3% | 10µM* | ? | 10.2% | 14.0% | -15.0%
CC(C)(C)n1ncc2c(=O)n(Cc3cc(Cl)ccc3Cl)cnc21 | -5.5% | . | . | -7.5% | . | .
O=C(NC(NC(=S)Nc1cccc(Cl)c1)C(Cl)(Cl)Cl)OCc1ccccc1 (stereo not given) | 11.2µM* | -0.6% | ? | 6.31µM* | -6.1% | ?
O=C(O)CSc1cc(NS(=O)(=O)c2cccc([N+](=O)[O-])c2)c2ccccc2c1O | -95.4% | 120.3% | i | 10µM* | -8.7% | ?
COc1cc(-c2ccno2)ccc1S(=O)(=O)N1CCN(c2cccc(Cl)c2)CC1 | -25.7% | 3.1% | ? | ? | . | 9.4%
COc1ccc(C2CC(=O)Oc3c(C(CCN4CCCCC4)c4ccc(N(C)C)cc4)c(OC)cc(OC)c32)cc1 (stereo not given) | 6.5% | -9.2% | 8.91µM* | -11.6% | -5.1% | -22.2%
COc1cc(/C=C2\SC(=S)N(CCC(=O)N3CCCCC3)C2=O)cc(OC)c1OC | -2.2% | 10µM* | ? | 1.3% | 5.1% | ?
Cc1ccc(C)c(CNC(=O)c2ccc3c(c2)nc2n3CCCCC2)c1 | -50.6% | ? | . | 5.3% | . | .
O=C(c1ccc(OC2CCN(CCc3ccccc3)CC2)cc1)N1CCCC(CO)C1 (stereo not given) | 8.7% | 1.1% | i | 7.0% | -2.7% | .
SMILES | HepG2 tox | GLP-1R inv ag | ATXN viability | TGFb SMAD3 inh | GLP1R ag | ATXN2 expr inh
O=P(O)(O)C(O)(Cc1cnc2ccccn12)P(=O)(O)O | . | . | i | . | -5.9% | .
O=C(Cn1nc2ccccc2n1)N/N=C/c1cc([N+](=O)[O-])ccc1O | -36.2% | -13.3% | ? | -0.2% | 1.8% | 20µM*
CCO[C@@H]1OC(C(=O)N2CCCCCCC2)=C[C@H](c2ccc(C(F)(F)F)cc2)[C@H]1CCCO | -22.4% | 10µM* | ? | ? | 20.0% | -12.3%
Clc1cc(Br)ccc1OCCCNCc1ccccc1 | 12.6µM* | ? | i | 11.2µM* | 20.6% | -18.1%
Clc1ccc(OCCCN2CCc3ccccc3C2)c(Br)c1 | -66.7% | ? | i | -29.8% | -6.5% | .
CC1=NNC(=O)/C1=C\c1cn(-c2ccccc2)nc1-c1ccc(F)cc1 | -84.5% | ? | . | 3.98µM* | -26.8% | 7.52µM*
COc1cccc(CNc2nc(Cl)nc3nc[nH]c23)c1 | -10.2% | . | . | 1.4% | . | .
FC(F)(F)C(F)(F)C(F)(F)c1nc2ccccc2[nH]1 | -35.1% | . | . | -8.1% | . | .
Cn1cc(-c2ccc3nnc(C(F)(F)c4ccc5ncccc5c4)n3n2)cn1 | . | . | . | . | . | -23.1%
O=[N+]([O-])c1ccccc1/C=C1\C=Cc2ccccc21 | -41.6% | . | . | -1.0% | . | .
CCOC(=O)Nc1ccc2c(c1)N(CCCN(C)C)c1ccccc1CC2 | -36.3% | 12.6µM* | ? | -16.1% | -5.5% | .

Bioassay records deposited in PubChem BioAssay by National Center for Advancing Translational Sciences (NCATS).
